RE007 growth inh – less growth of the S. pombe RE007 Vpr strain | S. pombe RE007 Vpr strain, BacTiter-Glo ATP luminescence, 24 h | Potency, µM (titrated, usually from 92.2 µM), actives largely listed as inhibitors | actives 0.21% (n = 360,000); active means well fitted falling curve with a large enough effect; inconclusive means small, poorly fitted or top-dose-only effect; inactive means no such curve, though single readings can be large or run the other way; further: nearly all actives have a fitted effect of over 50% in size
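Fission yeast strain RE007, carrying one chromosomally integrated HIV-1 vpr copy, was seeded at OD 0.01 in PMG+AL medium with 23 nL pinned compound. After 24 h at 30 °C and 99% humidity, viability was read by BacTiter-Glo luminescence.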
CHX counter – counter-screen for Shiga toxin inhibitors: cycloheximide protein synthesis inhibition. AID 2314. actives 12% (n = 300,000). cell reporter, cycloheximide protein synthesis inhibition counterscreen. max response, %; in the data active means max response mostly above about 13%, no sharp cut-off; inactive means mostly below about 14%; further: read at 38.3 µM for the half of the compounds with a filed dose
LmPK inhibitor – inhibitors of Leishmania mexicana pyruvate kinase; actives 0.37% (n = 290,000); AID 1721; Potency, µM (highest dose often 57.5 µM), usual class: inhibitors; Q27686; purified LmPK, Kinase-Glo ATP luminescence, 1 h
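Screened at intermediate enzyme activity to detect both inhibitors and activators: LmPK at 0.1 nM, with a 0.5 nM enzyme column as activation reference. PEP 0.5 mM, ADP 0.1 mM; ATP detected by luminescence after 1 h.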
Shiga toxin inh – blocks Shiga toxin action in Vero cells | inhibition, % at 38.7 µM | Vero cells, Shiga toxin protein synthesis inhibition reporter | AID 2315 | actives 9.2% (n = 290,000); in the data active means inhibition mostly above about 28%, no sharp cut-off; inactive means mostly below about 43%
TbPYK inhibitor – inhibitors of Trypanosoma brucei pyruvate kinase | Q57TT1 | TbPYK enzyme, Kinase-Glo Plus ATP luminescence, 45 min | actives 0.12% (n = 410,000) | Potency, µM (series often up to 76.8 µM), most hits filed as inhibitors; further: nearly all actives have a fitted effect of over 50% in size
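Screened from lowest to highest concentration, compounds were pinned into TbPYK/substrate mixtures, and ADP (130 uM final) was added. Plates sat at room temperature for 45 min prior to Kinase-Glo Plus detection by luminescence.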
Giardia FBPA inh – Giardia lamblia aldolase inhibition. A8B2U2. purified Giardia FBPA. Potency, µM (highest dose often 59.6 µM), most hits filed as inhibitors. actives 0.71% (n = 290,000). AID 2451; further: nearly all actives have a fitted effect of over 55% in size
Target sequence (A8B2U2 whole entry, looked up): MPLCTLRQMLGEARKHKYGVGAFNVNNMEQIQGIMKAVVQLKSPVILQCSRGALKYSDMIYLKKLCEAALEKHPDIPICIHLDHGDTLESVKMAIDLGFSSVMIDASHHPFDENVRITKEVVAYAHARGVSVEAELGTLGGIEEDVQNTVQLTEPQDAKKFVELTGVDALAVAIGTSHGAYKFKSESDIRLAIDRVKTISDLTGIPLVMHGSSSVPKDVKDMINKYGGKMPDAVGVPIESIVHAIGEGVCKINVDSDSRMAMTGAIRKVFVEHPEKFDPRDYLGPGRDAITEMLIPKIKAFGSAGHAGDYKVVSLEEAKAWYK
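Giardia FBPA (40 nM reagent) was preincubated 10 min at RT with compound (up to 57.5 uM final), then substrate plus GAPDH/TPI/NAD/arsenate coupling system with diaphorase/resazurin was added; resorufin fluorescence (525/598 nm) was read after 20 min.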
Numbers stand for hits; 0 = inactive; ? = inconclusive; - = no result shown. Only a selection was taken, and hits are over-represented in it overall. Unless noted, the call rests on the fitted dose curve; in most records, active means well fitted curve in the direction sought with a large enough effect; inconclusive means small, poorly fitted or top-dose-only effect, or another doubt; inactive means no such curve, though single readings can be large; an effect the other way counts as inactive or inconclusive.

SMILES | RE007 growth inh | CHX counter | LmPK inhibitor | Shiga toxin inh | TbPYK inhibitor | Giardia FBPA inh
COc1ccc(OCC(=O)Nc2ccc(Cl)cc2)cc1 | 0 | 19 | 0 | 61 | 0 | 0
CN(C)c1ccc(-c2nc(-c3ccco3)no2)cc1[N+](=O)[O-] | - | - | - | - | 0 | -
COc1cc(OC)c(NC(=O)Nc2nnc(N(C)C3CCCCC3)s2)cc1Cl | - | - | - | - | 0 | -
COc1ccc(C(=O)NC(=S)NCc2ccccc2)cc1OC | 0 | 0 | 0 | 0 | 0 | 0
CCN(CC)c1ncnc2c1ncn2[C@@H]1O[C@@H](COP(=O)(O)OP(=O)(O)C(Br)(Br)P(=O)(O)O)[C@H](O)[C@H]1O | - | - | - | - | - | 0
CCOC(=O)C1CCN(C(=O)COc2ccc(C(=O)c3ccccc3)cc2)CC1 | 0 | - | - | - | 0 | -
Cc1ccc(-n2nc(C(=O)N3CCN(c4ccc(F)cc4)CC3)c(=O)n(C)c2=O)cc1 | - | - | - | - | 0 | -
Clc1cccc(CSc2nc3ccncc3[nH]2)c1 | 0 | 0 | 0 | 0 | 0 | 0
Cn1c(CSc2nc3ccccc3n2C)nc2ccccc21 | 0 | 19 | 0 | 0 | 0 | -
C/C(=N\NC(=O)C1CC1)c1ccc(N2CCOCC2)cc1 | 0 | 0 | 0 | 0 | 0 | 0
O=C(O)c1cc(N/N=C/C(Cl)=C/c2ccccc2)ccc1Cl | 0 | 68.4 | 0 | 183.1 | 0 | 0
Cc1ccc(NC(=O)Cn2c(=O)n(-c3ccc(C)cc3)c(=O)c3ccc(C(=O)NCc4ccccc4Cl)cc32)cc1 | - | - | - | - | 0 | -
Cc1ccc(C(=O)NCCN2CCNC2=O)cc1 | 0 | 27.8 | 0 | 58.3 | 0 | 0
CCN(CC)c1ccc(NC(=O)c2cc(OC)cc(OC)c2)c(C)c1 | 0 | 0 | 0 | 0 | 0 | 0
CCCCc1ccc(NC(=O)C2CCCO2)cc1 (configuration not stated) | 0 | 54.6 | 0 | 71.8 | 0 | 0
N/C(=N\OC(=O)COc1ccc(Cl)cc1Br)c1ccncc1 | 0 | 64 | 0 | 137 | 0 | 0
Cc1ccc(CCNS(=O)(=O)c2ccc3c(c2)CC(C)N3C(=O)C2CCC2)cc1 (configuration not stated) | - | - | - | - | 0 | -
O=c1cc(-c2ccccc2)oc2ccccc12 | 0 | - | - | - | 0 | -
COc1cccc(NC(=O)C(=O)c2cn(CC(=O)N3CCCC3)c3ccccc23)c1 | 0 | 17 | 0 | 29 | 0 | -
COc1cc2c(cc1NCc1ccccn1)oc1ccccc12 | 0 | 0 | 0 | 33 | 0 | ?
CCc1c(C(=O)NNC(=S)NCCc2ccccc2)csc1C | 0 | 11.8 | 0 | 0 | 0 | 0
O=C(c1ccco1)N1CCC2(CCCN(c3ccncc3)C2)CC1 | - | - | - | - | 0 | 0
Cc1cccc(C(=O)N/N=C/c2ccc(OCC(=O)N3CCCCC3)cc2)c1 | 0 | 0 | 0 | 0 | 0 | 0
Cc1cccc(NC(=O)CCc2ccccc2)c1 | 0 | 54 | 0 | 0 | 0 | 0
CC(C)CCn1c(=O)c2sccc2n2c(CCCC(=O)NC3CCC(C)CC3)nnc12 (configuration not stated) | - | - | - | - | 0 | -
SMILES | RE007 growth inh | CHX counter | LmPK inhibitor | Shiga toxin inh | TbPYK inhibitor | Giardia FBPA inh
COc1ccc(/C=C/C(=O)NC2CCCCCC2)cc1S(=O)(=O)N1CCOCC1 | 0 | 19 | 0 | 0 | 0 | 0
CN(C)c1ccc(C(CNC(=O)c2cccc(C(F)(F)F)c2)N2CCCC2)cc1 (configuration not stated) | - | - | - | - | 0 | -
COc1ccc(CC(=O)Nc2cc(Cl)ccc2C(=O)O)cc1 | 0 | 0 | 0 | 0 | 0 | 0
S=C(c1c[nH]c2ccccc12)N1CCOCC1 | 0 | 0 | 0 | 0 | 0 | 0
CCc1nc2cc(Cl)c(Cl)cc2[nH]1 | 0 | 11 | 0 | 0 | 0 | 0
O=C(NNC(=S)Nc1ccc(Cl)cc1)c1ccccc1 | 0 | 27 | 0 | 57 | 0 | -
CN(C)c1ccc(-c2n[nH]c(=S)n2-c2ccccc2)cc1 | 0 | 0 | 0 | 0 | ? | 0
CCOC(=O)c1c(C)[nH]c(C(=O)Cn2c(=O)oc3ccccc32)c1C | 0 | 30 | 0 | 0 | 0 | 0
Cc1ccc(C)c(Nc2nnc(-c3ccc(C)c(S(=O)(=O)N4CCN(C)CC4)c3)c3ccccc23)c1 | - | - | - | - | 0 | -
CCCCCc1nnc(NC(=O)C2COc3ccccc3O2)s1 (configuration not stated) | 0 | 30.5 | 0 | 38.7 | 0 | 0
